Source: PubChem
Hits are enriched below; roughly 7.2% of the tested compounds scored in any of these assays.
HEK293 tox: Cytotoxic Profiling in HEK 293 Cell Line of Diverse Libraries Using Quantitative High-Throughput Screening; hit rate 6.6% among 94,000; HEK 293 viability, ATP luminescence (CellTiter-Glo), 48-72 h; Potency, µM (top dose mostly 115 µM), without a hit: at the highest dose activity change, negative = cytotoxicity, most hits filed as inhibitors; note: nearly all actives have a fitted effect of over 60% in size
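Luminescence from cellular ATP, measured with CellTiter-Glo, indicates HEK 293 viability. Cells plated at 250 cells/well are treated with compound for 48 or 72 hr at 37 degree Celsius before reagent addition.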
HEK293 viab: GF-AFC viability counterscreen for inhibitors of alpha-synuclein gene (SNCA) expression; Potency, µM (series often up to 57.1 µM), for the others: top-dose activity change, negative = cytotoxicity, actives largely listed as cytotoxic; hit rate 0.12% among 150,000; HEK-293-SNCA-luc viability, GF-AFC fluorescence, 24 h;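 note: 0% = DMSO-treated cells and -100% = medium-only wells without cells; nearly all actives have a fitted effect of over 30% in size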
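Cytotoxicity counterscreen: after 24 h compound treatment of genome-edited SNCA-luciferase HEK-293 cells, live-cell protease substrate GF-AFC read by fluorescence after 30 min; activity scaled between DMSO (0%) and medium-only (-100%), curves Hill-fitted.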
FLuc inh: Firefly luciferase inhibition profiling of diverse chemical library using quantitative high-throughput screening. Luciferin 4-monooxygenase (Photinus pyralis), P08659. purified P. pyralis luciferase, luminescence, biochemical. Potency, µM (highest dose often 115 µM), actives largely listed as inhibitors. hit rate 2.5% among 76,000. AID 1347043, 2019; note: nearly all actives have a fitted effect of over 65% in size
Target sequence (P08659 whole entry, looked up): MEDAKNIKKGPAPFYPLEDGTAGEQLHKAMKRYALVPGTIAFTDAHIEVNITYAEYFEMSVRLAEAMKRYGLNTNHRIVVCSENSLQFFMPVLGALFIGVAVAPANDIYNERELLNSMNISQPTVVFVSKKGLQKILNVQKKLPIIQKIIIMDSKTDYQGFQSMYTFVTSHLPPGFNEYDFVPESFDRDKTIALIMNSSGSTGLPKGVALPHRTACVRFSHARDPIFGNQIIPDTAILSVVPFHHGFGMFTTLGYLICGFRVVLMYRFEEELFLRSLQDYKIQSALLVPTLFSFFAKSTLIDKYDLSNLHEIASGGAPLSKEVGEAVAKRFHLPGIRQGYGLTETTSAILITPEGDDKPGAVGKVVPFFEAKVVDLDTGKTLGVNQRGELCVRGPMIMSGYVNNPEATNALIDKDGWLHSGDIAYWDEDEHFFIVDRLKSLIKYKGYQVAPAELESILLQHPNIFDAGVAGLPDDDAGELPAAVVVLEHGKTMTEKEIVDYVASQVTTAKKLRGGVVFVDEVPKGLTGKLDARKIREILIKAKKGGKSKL
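Luminescence read by CCD imaging after purified firefly luciferase (10nM final) was added to substrate buffer holding 10uM D-luciferin and 10uM ATP, pH 7.5, pre-dosed with compound.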
SNCA expr inhib: Primary qHTS assay for inhibitors of alpha-synuclein gene (SNCA) expression; HEK-293 SNCA-luciferase knock-in, luminescence, 24 h; Potency, µM (top dose mostly 57.2 µM), for the others: at the top dose activity change, negative = inhibition, most hits filed as inhibitors; hit rate 0.17% among 140,000;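 note: plate controls were DMSO cells for no effect and cell-free wells for full effect; nearly all actives have a fitted effect of over 45% in size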
3T3 cytotox: Cytotoxic Profiling in NIH 3T3 Cell Line of Diverse Libraries Using Quantitative High-Throughput Screening. NIH 3T3 viability, CellTiter-Glo ATP luminescence, 48-72 h. Potency, µM (highest dose often 96.7 µM), for the others: top-dose activity change, negative = cytotoxicity, actives largely listed as inhibitors. hit rate 4.3% among 94,000; note: nearly all actives have a fitted effect of over 55% in size
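First NIH 3T3 cells are plated at 400 cells/well; next compound is pinned in; then plates incubate 48 or 72 hr at 37 °C; finally CellTiter-Glo is added and luminescence read after 10 min.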
NPR1 antag: Natriuretic polypeptide receptor (hNpr1) antagonism - Primary qHTS; HEK293 hNpr1 GloSensor cGMP, ANP-stimulated luminescence; Potency, µM (top dose mostly 46.3 µM), without a hit: at the highest dose activity change, negative = inhibition, usual class: inhibitors; hit rate 1.6% among 76,000; calls by dose curve; note: nearly all actives have a fitted effect of over 60% in size
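HEK293 cells stably expressing human Npr1 and cGMP GloSensor pGS-40F, loaded 2 h with 2% GloSensor reagent, given compound 30 min at room temperature. Luminescence read before and 20 min after 0.1 nM hNppA.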
Numbers without * were called inactive; i = inactive; u = inconclusive; x = no result shown; [ ] = dose if it differs, or a comment. Unless noted, calls come from the whole dose curve; as a rule, active = well fitted curve in the direction sought with a large enough effect; inconclusive = small, poorly fitted or top-dose-only effect, or another doubt; inactive = no such curve, though single readings can be large; an effect the other way counts as inactive or inconclusive. Unless noted, % is set by controls: 0 for no effect and ±100 for the full control effect; potency is the fitted concentration of half-maximal effect.

SMILES	HEK293 tox	HEK293 viab	FLuc inh	SNCA expr inhib	3T3 cytotox	NPR1 antag
COc1ccc(C(=O)N2C[C@@H]3C[C@H](C2)c2ccc(NC(=O)Nc4cccc(C#N)c4)c(=O)n2C3)cc1	u	u	25µM*	-15%	u	-2%
Cc1noc(C)c1-c1cc2c(cc(-c3ccccc3)n2C)c(Nc2ccncn2)n1	32µM*	u	i	-23%[87.6 µM]	u	-17%[70.6 µM]
O=C(C1CCCCN1Cc1ccc(-c2cccs2)cc1)N1CCCC1 (stereo unspecified)	u	-6%[12.5 µM]	x	u	u	x
CC(C)N1CC2CCC(C1)N2Cc1cccc(-c2cccs2)c1	u	-5%	x	6%	u	x
COc1ccccc1CC(=O)N1CCC2(CC1)NC(=O)N(c1ccccc1)N2	u	-1%	i	2%	u	-21%
Cc1cc(F)ccc1OCC(=O)c1ccc2c(c1)N(C(C)C(=O)NCc1ccc(F)cc1)C(=O)CO2 (stereo unspecified)	45µM*	u	i	5%	u	-9%
O=C(CN1CCCCCCC1)N1CCn2nc(Cc3ccccc3)cc2C1	-29%	5%	i	-23%	u	-13%
COCCN1C(=O)CCc2cc(NC(=O)c3ccc(F)cc3)ccc21	u	6%	u	69%	-19%	-2%
CCC1Oc2ccc(NC(=O)c3cccs3)cc2CN(Cc2ccc(OC)cc2)C1=O (stereo unspecified)	u	9%	i	u	u	-14%
Cc1ccc(C)c(C(=O)N2CCN(C(=O)c3nnn4c3COC(c3ccc(Cl)cc3)C4)CC2)c1 (stereo unspecified)	45µM*	-27%	i	-23%	u	u
COC(=O)[C@@H]1Cc2c([nH]c3ccccc23)[C@H]2C[C@@H](NCCO)C[C@@H](c3ccccc3)N21	40µM*	-16%[87.6 µM]	u	-8%[87.6 µM]	32µM*	-16%[70.6 µM]
COc1ccc(CCNC(=O)c2cc3n(n2)CC(c2ccc4c(c2)OCO4)OC3)cc1OC (stereo unspecified)	u	u	i	-6%	u	u
Cc1nc(CN2C(=O)OC3(CCN(C(=O)c4ccnn4C)CC3)C2(C)c2ccccc2)cs1 (stereo unspecified)	2%	3%	i	10%	32µM*	0%
CCc1nn(CC(=O)NCCCc2ccccc2)c(=O)c2cc3ccccc3n12	x	4%	x	28µM*	x	x
O=C1NCc2ccccc2CC12CCN(Cc1ccc(-c3ccccc3)cc1)C2 (stereo unspecified)	35µM*	-18%	x	u	35µM*	x
O=C(Cc1ccc(F)cc1)N1CCC2(CC1)CC(=O)N(c1ccccc1)c1ccccc1O2	40µM*	u	i	u	40µM*	-9%
C[S+](=O)([O-])c1ccc(-c2nc(C(=O)N3CCOCC3)n3ccncc23)cc1	4%	u	x	-12%	i	x
COc1ccc(-c2ccc(C(=O)N(C)c3ccccc3)cc2)nn1	22µM*	x	x	x	13µM*	x
CNC(=O)c1cc(C2CC2)nc2c1c(C1CCCN(C(=O)c3cccnc3)C1)nn2C (stereo unspecified)	1%	x	x	x	-12%	x
Cc1cc(OC2CN(Cc3cccc4ccccc34)C2)ccc1F	100µM*	1%[87.6 µM]	i	-15%[87.6 µM]	u	-20%[70.6 µM]
O=C(NC1CCCC1)C1CCCCN1Cc1ccc(-c2ccsc2)cc1 (stereo unspecified)	25µM*	1%	x	-16%	u	x
C[C@@]1(O)CCN(C(=O)c2ccc(-c3ccco3)cc2)C[C@@H]1O	1%	5%	i	14%	1%	11%
CN(C)CCCOCC1(C)COc2ccc(C(=O)N3CCOCC3)cc2N1 (stereo unspecified)	4%[172 µM]	6%[87.6 µM]	i	-3%[87.6 µM]	u	-1%[70.6 µM]
COc1ccc(C(=O)Nc2nnc(C(C)C)s2)cc1OC	x	-5%	x	198%	x	x
C#CCNC(=O)c1ccc2nccn2c1	i	0%[87.6 µM]	x	8%[87.6 µM]	i	x
SMILES	HEK293 tox	HEK293 viab	FLuc inh	SNCA expr inhib	3T3 cytotox	NPR1 antag
O=C(NCc1ccc(Cl)cc1)c1ccc2nnc(Cc3ccc(Cl)cc3)n2c1	45µM*	-7%	x	u	32µM*	x
COc1cccc(CCC(=O)N2CCC(Oc3ccc(-c4noc(C5CC5)n4)cc3)C2)c1 (stereo unspecified)	u	4%	i	17%	u	u
COCc1ccc2c(c1)c(OC(C)(C)C(=O)NCCN1CCOCC1)nn2Cc1ccccc1	u	-2%	i	u	u	2%
CC1=CC23[C@H](C=C(C(=O)O)[C@@H]2COC(=O)[C@]3(O)CO)[C@@H]1C (stereo partly specified)	x	3%	x	x	x	x
CCN1C(=O)CCc2cc(NC(=O)c3cc(F)cc(F)c3)ccc21	u	0%	u	140%	u	-3%
COc1ccc(-c2cc(N3CCCN(C(=O)c4cc5ccccc5[nH]4)CC3)n[nH]2)cc1	45µM*	-11%	u	60%	35µM*	-19%
CCN(CC)C(=O)c1csc(-c2cccc(OC(C)C)c2)n1	40µM*	-2%	i	6%	u	u
COc1cccc(-c2ccc(CN3CCCC(NC(=O)c4ccncc4)C3)cc2)c1 (stereo unspecified)	22µM*	-8%	x	6%	u	x
CC[C@H]1CN(C(=O)Nc2cccc(C(F)(F)F)c2)CC[C@H]1CC(=O)Nc1ccccc1	50µM*	u	i	u	u	-8%[70.6 µM]
COc1ccccc1-c1cccc(CN2CCC(NC(=O)NC3CCCC3)CC2)c1	40µM*	u	x	-2%	28µM*	x
Cc1nn2c(c1-c1ccccc1C(C)C)N(C(=O)Cc1ccc3c(c1)OCO3)CCC2	u	-7%[87.6 µM]	i	-1%[87.6 µM]	40µM*	1%[70.6 µM]
O=C(C1CCCC1)N1CC2(CCN(Cc3cccnc3)CC2)Cc2ccccc21	u	-23%	x	-21%	u	x
